Data: PubChem BioAssay (Tox21)
Results filed as inconclusive are left out. Activity calls are given as the source filed them. Unless noted, calls follow the shape of the dose curve; as a rule, active = well fitted curve in the direction sought with a large enough effect in the repeat runs; inconclusive = weak or mixed curves; inactive = no such curve, though single readings can be large; an effect the other way counts as inactive or inconclusive.

How the values were obtained:
[1] = target: Estrogen receptor (Homo sapiens) (UniProt P03372); experiment: qHTS assay to identify small molecule agonists of the estrogen receptor alpha (ER-alpha) signaling pathway in the presence of an antagonist (AID 1259383; calls by dose curve; also: top concentration of the series differs between compounds; nearly all actives have a fitted effect of over 15% in size)
Estrogen receptor (Homo sapiens), sequence (P03372 whole entry, looked up): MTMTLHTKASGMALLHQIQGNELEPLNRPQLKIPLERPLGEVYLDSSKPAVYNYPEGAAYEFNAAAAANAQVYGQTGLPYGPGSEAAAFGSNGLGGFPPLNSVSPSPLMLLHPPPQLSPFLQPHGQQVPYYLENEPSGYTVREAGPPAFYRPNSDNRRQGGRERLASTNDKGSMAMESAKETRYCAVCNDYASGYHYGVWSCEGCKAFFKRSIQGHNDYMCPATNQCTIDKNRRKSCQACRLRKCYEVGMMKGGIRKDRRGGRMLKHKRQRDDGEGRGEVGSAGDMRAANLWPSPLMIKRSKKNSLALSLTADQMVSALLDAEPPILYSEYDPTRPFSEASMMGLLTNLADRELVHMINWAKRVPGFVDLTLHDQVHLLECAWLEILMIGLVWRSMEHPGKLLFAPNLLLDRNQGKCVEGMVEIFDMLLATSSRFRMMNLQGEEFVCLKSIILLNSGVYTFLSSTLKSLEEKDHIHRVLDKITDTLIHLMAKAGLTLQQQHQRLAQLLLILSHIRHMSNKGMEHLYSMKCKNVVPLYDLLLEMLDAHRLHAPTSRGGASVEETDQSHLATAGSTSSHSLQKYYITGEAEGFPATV
Method in brief: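 Using VM7Luc4E2 cells seeded 24hr before treatment, antagonist ICI-182,780 (10.0nM final) was added, followed by compounds at 15 concentrations. Plates incubated 22hr; ONE-Glo luminescence quantified reporter activity.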

[2] = qHTS assay to identify small molecule agonists or antagonists of the thyroid stimulating hormone receptor (TSHR) signaling pathway - wild type cell line counter screen (AID 1259384; calls by dose curve)
Method in brief: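 Wild-type HEK293 cells were plated 18 h at 37 C/5% CO2, pin-dosed with compound plus Ro20-1724 medium, held 30 min at room temperature, then given cAMP-d2 and anti-cAMP-cryptate; fluorescence was read after 1 h. Fifteen concentrations, triplicate.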

[3] = target: Thyrotropin receptor (Homo sapiens) (UniProt P16473); experiment: qHTS assay to identify small molecule antagonists of the thyroid stimulating hormone receptor (TSHR) signaling pathway (AID 1259385; calls by dose curve; also: nearly all actives have a fitted effect of over 20% in size)
Thyrotropin receptor (Homo sapiens), sequence (P16473 whole entry, looked up): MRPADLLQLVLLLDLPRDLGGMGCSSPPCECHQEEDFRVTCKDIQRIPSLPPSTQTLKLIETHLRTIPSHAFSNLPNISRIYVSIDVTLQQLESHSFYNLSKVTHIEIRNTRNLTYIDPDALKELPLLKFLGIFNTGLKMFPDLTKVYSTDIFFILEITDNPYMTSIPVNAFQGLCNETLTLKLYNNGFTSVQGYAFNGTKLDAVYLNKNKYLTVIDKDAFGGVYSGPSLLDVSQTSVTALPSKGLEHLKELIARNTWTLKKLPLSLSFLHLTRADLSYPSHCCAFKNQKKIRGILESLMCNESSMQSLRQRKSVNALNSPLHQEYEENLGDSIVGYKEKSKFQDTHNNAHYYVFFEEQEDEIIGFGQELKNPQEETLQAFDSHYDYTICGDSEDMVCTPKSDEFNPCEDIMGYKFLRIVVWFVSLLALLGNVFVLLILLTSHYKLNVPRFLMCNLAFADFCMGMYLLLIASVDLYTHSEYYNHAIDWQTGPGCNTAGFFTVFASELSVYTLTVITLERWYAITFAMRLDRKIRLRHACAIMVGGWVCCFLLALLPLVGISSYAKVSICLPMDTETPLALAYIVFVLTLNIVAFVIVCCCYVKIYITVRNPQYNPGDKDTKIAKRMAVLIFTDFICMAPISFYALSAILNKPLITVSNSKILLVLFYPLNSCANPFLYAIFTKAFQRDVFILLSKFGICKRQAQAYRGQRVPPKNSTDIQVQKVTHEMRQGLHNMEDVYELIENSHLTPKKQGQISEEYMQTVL
Method in brief: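 TSHR-HEK293 cells were plated and held 18 h at 37C/5% CO2, then given compound plus Ro20-1724 and stimulated with TSH at 1.5 ng/mL final. After 30 min at room temperature, cAMP was detected with cAMP-d2/anti-cAMP-cryptate (1 h) by fluorescence.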

[4] = qHTS assay to identify small molecule agonists of the estrogen receptor alpha (ER-alpha) signaling pathway in the presence of an antagonist - cell viability counter screen (AID 1259386);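 also: series mostly up to about 92 µM; cells exposed to compounds for 22 h at 37 °C before the viability read; nearly all actives have a fitted effect of over 30% in size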
Method in brief: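 ICI-182,780 at 10.0nM final accompanies the compound titration (15 concentrations, 22hr, 37C) on VM7Luc4E2 cells. The CellTiter-Fluor fluorescence readout runs in the same wells as the luciferase assay.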

[5] = target: Progesterone receptor (Homo sapiens) (UniProt P06401); experiment: qHTS assay to identify small molecule agonists of the progesterone receptor (PR) signaling pathway (AID 1346784; calls by dose curve; also: nearly all actives have a fitted effect of over 30% in size)
Progesterone receptor (Homo sapiens), sequence (P06401 whole entry, looked up): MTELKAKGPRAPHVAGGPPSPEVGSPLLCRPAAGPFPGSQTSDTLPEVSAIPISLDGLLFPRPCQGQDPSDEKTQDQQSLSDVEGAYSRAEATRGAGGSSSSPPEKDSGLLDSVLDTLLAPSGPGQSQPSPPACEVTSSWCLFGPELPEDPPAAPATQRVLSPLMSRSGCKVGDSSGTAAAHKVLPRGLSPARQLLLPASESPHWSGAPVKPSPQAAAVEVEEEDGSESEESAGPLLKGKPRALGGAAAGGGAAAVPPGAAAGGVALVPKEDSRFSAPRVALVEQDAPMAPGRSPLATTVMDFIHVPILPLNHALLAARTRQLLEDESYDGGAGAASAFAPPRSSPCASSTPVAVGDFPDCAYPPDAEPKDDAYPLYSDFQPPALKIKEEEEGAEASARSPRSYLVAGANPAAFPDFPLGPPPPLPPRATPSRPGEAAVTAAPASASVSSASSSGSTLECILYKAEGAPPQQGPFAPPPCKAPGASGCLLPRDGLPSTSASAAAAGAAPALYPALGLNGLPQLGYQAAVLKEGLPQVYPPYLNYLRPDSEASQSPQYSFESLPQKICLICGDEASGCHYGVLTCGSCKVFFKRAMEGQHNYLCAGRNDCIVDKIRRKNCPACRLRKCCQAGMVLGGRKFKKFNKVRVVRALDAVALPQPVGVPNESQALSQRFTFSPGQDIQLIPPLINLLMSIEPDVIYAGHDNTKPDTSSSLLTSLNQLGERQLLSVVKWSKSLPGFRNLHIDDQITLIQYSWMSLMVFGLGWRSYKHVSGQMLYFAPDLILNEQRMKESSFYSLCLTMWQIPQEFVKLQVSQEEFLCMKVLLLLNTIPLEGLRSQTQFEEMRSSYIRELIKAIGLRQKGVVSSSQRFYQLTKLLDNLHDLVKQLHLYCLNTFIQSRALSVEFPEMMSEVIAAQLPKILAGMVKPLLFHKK
Method in brief: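 Reporter assay, GripTite PR-UAS-bla HEK 293T cells: 16 hr exposure to DMSO-dissolved compounds at 37C, 5% CO2, in steroid-depleted (2% charcoal-stripped FBS) medium; beta-lactamase measured by FRET fluorescence.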

[6] = qHTS assay to identify small molecule antagonists of the progesterone receptor (PR) signaling pathway - cell viability counter screen (AID 1346798); also: series mostly up to about 92 µM; nearly all actives have a fitted effect of over 50% in size
Method in brief: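 In the same plates used for the beta-lactamase readout, cell viability of compound- and R5020-treated PR-UAS-bla HEK293T cells (16 hr, 37C) was assessed by CellTiter-Glo luminescence.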

[7] = qHTS assay to identify small molecule agonists of the progesterone receptor (PR) signaling pathway - cell viability counter screen (AID 1346799; calls by dose curve; also: nearly all actives have a fitted effect of over 45% in size)
Method in brief: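 Multiplexed viability read: CellTiter-Glo luminescence, 30 min RT, following LiveBLAzer FRET measurement on PR-UAS-bla HEK293T cells exposed to compounds 16 hr.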

[8] = qHTS assay to identify small molecule antagonists of the TGF-beta/Smad signaling pathway - cell viability counter screen (AID 1346824); also: nearly all actives have a fitted effect of over 50% in size
Method in brief: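 SBE-bla HEK 293T cells were plated overnight at 37 C, then given compounds in DMSO plus TGF-beta1 (added as 0.25 ng/mL solution) for 5 hr. After the bla read, CellTiter-Glo was added to the same wells and luminescence read after 30 min at room temperature.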

[9] = qHTS assay to identify small molecule agonists of the TGF-beta/Smad signaling pathway - cell viability counter screen (AID 1346829); also: top concentration of the series differs between compounds; nearly all actives have a fitted effect of over 45% in size
Method in brief: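 Cytotoxicity counter screen: CellTiter-Glo luminescence (30 min, room temperature) measured in the SBE-bla HEK 293T reporter wells after 5 hr compound treatment at 37 C and the 2 hr substrate step.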

[10] = qHTS assay to identify small molecule agonists of the TGF-beta/Smad signaling pathway (AID 1346859; active = well fitted activation curve with a large enough effect in the signal ratio in the repeat runs, not every such curve was filed as active; the % refers to the signal ratio; also: series mostly up to about 77 µM)
Method in brief: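 Screening used HEK 293T SBE-bla cells at 4,000/well. Test agents: 5 hr, 37 C. Detection: FRET substrate, 2 hr RT, then excitation 405 nm with emissions at 460 and 530 nm.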

[11] = target: Thyrotropin-releasing hormone receptor (Homo sapiens) (UniProt P34981); experiment: qHTS assay to identify small molecule antagonists of the thyrotropin-releasing hormone receptor (TRHR) signaling pathway (AID 1346877; active = well fitted inhibition curve with a large enough effect in the repeat runs, not every such curve was filed as active; also: series mostly up to about 51 µM)
Thyrotropin-releasing hormone receptor (Homo sapiens), sequence (P34981 whole entry, looked up): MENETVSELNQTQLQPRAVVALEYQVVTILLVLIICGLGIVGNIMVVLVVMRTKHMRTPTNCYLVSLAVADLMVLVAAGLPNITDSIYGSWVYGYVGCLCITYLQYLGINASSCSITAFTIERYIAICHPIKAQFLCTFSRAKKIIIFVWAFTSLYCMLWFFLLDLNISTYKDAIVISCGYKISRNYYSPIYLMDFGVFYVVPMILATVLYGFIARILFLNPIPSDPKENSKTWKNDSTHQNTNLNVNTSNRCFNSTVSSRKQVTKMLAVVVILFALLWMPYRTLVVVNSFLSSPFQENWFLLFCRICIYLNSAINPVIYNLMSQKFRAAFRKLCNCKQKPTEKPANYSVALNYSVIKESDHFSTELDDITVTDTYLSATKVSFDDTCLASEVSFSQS
Method in brief: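 Screening used HEK293 cells engineered with TRHR, with a brief 5 min room-temperature compound exposure preceding addition of TRH to 1 nM. The read-out was kinetic calcium-dye fluorescence, concentration-response from 15 doses in triplicate.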

[12] = target: Thyrotropin-releasing hormone receptor (Homo sapiens) (UniProt P34981); experiment: qHTS assay to identify small molecule agonists of the thyrotropin-releasing hormone receptor (TRHR) signaling pathway (AID 1346891; calls by dose curve; also: series mostly up to about 58 µM)
Method in brief: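 Readout was intracellular calcium fluorescence in TRHR-Hek293 cells. Cells were incubated 18 h, dye-loaded 2 h at 37 °C, and treated with compound in agonist mode.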

[13] = Human pregnane X receptor (PXR) small molecule agonists, qHTS cell viability counter screen (AID 1346977); also: nearly all actives have a fitted effect of over 50% in size
Method in brief: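 In each well, the PXR reporter HepG2 line was checked for viability: CellTiter-Fluor reagent added 23hr post-dosing, fluorescence read after 1hr incubation at 37C.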

[14] = Caspase-3/7 induction in HepG2 cells by small molecules, qHTS assay (AID 1346978); also: nearly all actives have a fitted effect of over 15% in size
Method in brief: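 Wild-type HepG2 cells (2,000/well) were settled 5 h at 37 C, 5% CO2, then exposed to compounds in DMSO for 17 h. Caspase-3/7 activity was read by luminescence 30 min after adding Caspase-Glo 3/7 reagent at room temperature.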

[15] = Caspase-3/7 induction in HepG2 cells by small molecules, qHTS cell viability counter screen (AID 1346981); also: series mostly up to about 92 µM; nearly all actives have a fitted effect of over 30% in size
Method in brief: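 Multiplexed with the caspase-3/7 assay: HepG2 cells, 16 hr compound treatment, CellTiter-Fluor viability detection by fluorescence.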

[16] = target: Nuclear receptor subfamily 1 group I member 2 (Homo sapiens) (UniProt O75469); experiment: Human pregnane X receptor (PXR) small molecule agonists, qHTS assay (AID 1346982); also: nearly all actives have a fitted effect of over 35% in size
Nuclear receptor subfamily 1 group I member 2 (Homo sapiens), sequence (O75469 whole entry, looked up): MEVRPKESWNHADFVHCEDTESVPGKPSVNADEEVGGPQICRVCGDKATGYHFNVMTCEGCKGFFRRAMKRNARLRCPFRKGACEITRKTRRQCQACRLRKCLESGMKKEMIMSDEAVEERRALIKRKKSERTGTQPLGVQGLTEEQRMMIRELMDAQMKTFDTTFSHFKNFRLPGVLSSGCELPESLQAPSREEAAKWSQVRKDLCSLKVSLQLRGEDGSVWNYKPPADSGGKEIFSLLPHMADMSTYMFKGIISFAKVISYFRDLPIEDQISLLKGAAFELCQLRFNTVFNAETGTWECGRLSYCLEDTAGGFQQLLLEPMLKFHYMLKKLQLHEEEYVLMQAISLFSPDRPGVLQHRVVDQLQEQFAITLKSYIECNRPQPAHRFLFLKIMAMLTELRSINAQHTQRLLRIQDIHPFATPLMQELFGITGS
Method in brief: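 We seeded PXR-Luc HepG2 cells in assay medium containing 5% charcoal-stripped FBS, added compounds 5 hr later, incubated 24 hr, and read luminescence with ONE-Glo reagent.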

[17] = Caspase-3/7 induction in CHO-K1 cells by small molecules, qHTS cell viability counter screen (AID 1346979); also: nearly all actives have a fitted effect of over 35% in size
Method in brief: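 Following a 5hr settling period, CHO-K1 cells at 1,500 per well received DMSO-dissolved compounds. Cell viability was quantified 16hr later by CellTiter-Fluor fluorescence, measured after 1hr with reagent at 37C.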

[18] = Caspase-3/7 induction in CHO-K1 cells by small molecules, qHTS assay (AID 1346980); also: nearly all actives have a fitted effect of over 15% in size
Method in brief: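 Wild-type cells were seeded at 1,500 per well and settled 5 hr at 37 C, 5% CO2, then exposed to DMSO-dissolved compounds for 17 hr. Caspase-Glo 3/7 reagent was added, and luminescence was read after 30min at room temperature.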

[19] = target: Progesterone receptor (Homo sapiens) (UniProt P06401); experiment: qHTS assay to identify small molecule antagonists of the progesterone receptor (PR) signaling pathway (AID 1346795; active = well fitted inhibition curve with a large enough effect in the signal ratio in the repeat runs, not every such curve was filed as active; the % refers to the signal ratio)
Method in brief: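 Stimulus R5020 at 1 nM final; cells HEK293T PR-UAS-bla; medium with 2% charcoal-stripped FBS; compound exposure 16 hr at 37C, 5% CO2; detection by FRET beta-lactamase substrate, 2 hr, room temperature.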

[20] = target: Nuclear receptor subfamily 1 group I member 2 (Rattus norvegicus) (UniProt Q9R1A7); experiment: Rat pregnane X receptor (rPXR) activation by small molecules, qHTS assay (AID 1346983); conditions: rPXR luciferase reporter cells, One-Glo luminescence, 24 h; max activation: active compounds read high; also: nearly all actives have a fitted effect of over 20% in size
Nuclear receptor subfamily 1 group I member 2 (Rattus norvegicus), sequence (Q9R1A7 whole entry, looked up): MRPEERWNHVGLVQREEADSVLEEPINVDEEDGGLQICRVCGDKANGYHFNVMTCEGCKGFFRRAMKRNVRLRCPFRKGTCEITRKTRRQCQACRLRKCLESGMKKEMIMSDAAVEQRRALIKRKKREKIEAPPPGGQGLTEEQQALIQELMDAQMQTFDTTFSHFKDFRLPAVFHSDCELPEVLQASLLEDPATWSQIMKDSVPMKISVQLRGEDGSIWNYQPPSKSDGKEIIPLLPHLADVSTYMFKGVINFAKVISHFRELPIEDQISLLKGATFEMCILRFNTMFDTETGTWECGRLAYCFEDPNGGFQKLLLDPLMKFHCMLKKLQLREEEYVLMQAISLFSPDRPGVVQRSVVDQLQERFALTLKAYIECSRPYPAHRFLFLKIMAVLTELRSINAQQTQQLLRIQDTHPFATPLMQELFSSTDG
Method in brief: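 Cell-based rPXR luciferase reporter assay, 2,000 cells per well, rested 5hr at 37 C before compound addition in DMSO, then 24 hr at 37 C. One-Glo reagent was added and luminescence read after 30 min at room temperature.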
% is scaled to controls: 0 for no effect and ±100 for the full control effect.

CCc1nccnc1C
inactive: outcome [1] | outcome [2] | outcome [3] | Potency [4] | Potency [5] | Potency [6] | Potency [7] | outcome [8] | outcome [9] | outcome [10] | outcome [11] | outcome [12] | Potency [13] | outcome [14] | Potency [15] | Potency [16]

CN=C(NC#N)NCCSCc1csc(N=C(N)N)n1
inactive: outcome [1] | outcome [2] | outcome [3] | Potency [4] | Potency [5] | outcome [8] | outcome [9] | outcome [10] | Potency [13] | outcome [14] | Potency [17] | outcome [18] | Potency [15]

CC(=O)Nc1ncc([N+](=O)[O-])s1
inactive: outcome [1] | outcome [2] | outcome [3] | Potency [5] | Potency [19] | Potency [6] | Potency [7] | outcome [8] | outcome [9] | outcome [10] | outcome [11] | outcome [12] | Potency [13] | outcome [14] | Potency [17] | outcome [18] | Potency [15] | Potency [16] | max activation [20] -3.65%

CCCCOC(=O)[C@@H](C)Oc1ccc(Oc2ccc(C(F)(F)F)cn2)cc1
inactive: outcome [1] | outcome [2] | Potency [4] | Potency [5] | Potency [19] | Potency [7] | outcome [8] | outcome [9] | outcome [10] | Potency [13] | outcome [14] | Potency [17] | outcome [18] | Potency [15] | Potency [16]

OC[C@@H](O)[C@H](O)[C@@H](O)[C@@H](O)CO
inactive: outcome [1] | outcome [2] | outcome [3] | Potency [4] | Potency [5] | Potency [6] | Potency [7] | outcome [8] | outcome [9] | outcome [10] | Potency [13] | outcome [14] | Potency [17] | outcome [18] | Potency [16]

O=c1[nH]c(=O)c2[nH]c(=O)[nH]c2[nH]1
inactive: activation [1] 0.0928% [at 8.39 µM] | cAMP activity change [2] -3.72% [at 8.39 µM] | activity change, negative = inhibition [3] 0.717% [at 8.39 µM] | activity change, negative = cytotoxicity [4] 1.17% [at 8.39 µM] | activation [5] -0.558% [at 8.39 µM] | activity change, negative = inhibition [19] 0.247% [at 8.39 µM] | activity change, negative = cytotoxicity [7] -1.97% [at 8.39 µM] | viability change, negative = cytotoxic [8] 2.42% [at 6.97 µM] | activity change, negative = cytotoxicity [9] -0.0048% [at 6.97 µM] | activity, negative = inhibition [11] 0.0155% [at 4.65 µM] | activation [12] 0.501% [at 5.23 µM] | activity change, negative = cytotoxicity [13] -1.5% [at 8.39 µM] | caspase activation [14] -0.796% [at 8.39 µM] | activity change, negative = cytotoxicity [17] 4.37% [at 8.39 µM] | caspase-3/7 activation [18] -0.0479% [at 8.39 µM] | activity change, negative = cytotoxicity [15] 2.67% [at 8.39 µM] | activation [16] -5.05% [at 8.39 µM] | max activation [20] -2.16%

FC(F)(F)/C(=N\OCC1OCCO1)c1ccc(Cl)cc1
inactive: outcome [1] | outcome [2] | outcome [3] | Potency [4] | Potency [5] | Potency [19] | Potency [7] | outcome [8] | outcome [9] | outcome [10] | outcome [11] | outcome [12] | Potency [13] | outcome [14] | Potency [17] | outcome [18] | Potency [16]

O=C(Oc1ccccc1C(=O)O)c1ccccc1O
inactive: outcome [1] | outcome [2] | outcome [3] | Potency [4] | Potency [5] | Potency [19] | Potency [7] | outcome [8] | outcome [9] | outcome [11] | outcome [12] | Potency [13] | outcome [14] | outcome [18] | Potency [15] | Potency [16] | max activation [20] -2.38%

O=C(O)CCNC(=O)c1ccccc1
inactive: outcome [1] | outcome [2] | outcome [3] | Potency [5] | Potency [19] | Potency [6] | Potency [7] | outcome [9] | outcome [10] | outcome [11] | outcome [12] | Potency [13] | outcome [14] | Potency [17] | outcome [18] | Potency [15] | Potency [16]

CCS(=O)(=O)CCn1c([N+](=O)[O-])cnc1C
inactive: outcome [1] | outcome [2] | outcome [3] | Potency [4] | Potency [5] | Potency [19] | Potency [7] | outcome [8] | outcome [9] | outcome [10] | outcome [11] | outcome [12] | Potency [13] | outcome [14] | Potency [17] | Potency [15]

Cc1oc(=O)oc1CN1CCN(c2cc3c(cc2F)c(=O)c(C(=O)O)c2n3C(C)S2)CC1 (stereo not drawn)
inactive: outcome [1] | outcome [2] | outcome [3] | Potency [4] | Potency [5] | Potency [19] | Potency [7] | outcome [8] | outcome [9] | outcome [11] | outcome [12] | Potency [13] | outcome [14] | Potency [17] | outcome [18] | Potency [16] | max activation [20] -2.98%

C=CCOc1c(Br)cc(Br)cc1Br
inactive: outcome [1] | outcome [2] | Potency [4] | Potency [5] | Potency [6] | Potency [7] | outcome [8] | outcome [9] | outcome [10] | outcome [11] | outcome [12] | Potency [13] | outcome [14] | Potency [17] | outcome [18] | Potency [15] | Potency [16]

C[C@H](CCC(=O)O)[C@H]1CC[C@H]2[C@@H]3[C@H](O)C[C@@H]4C[C@H](O)CC[C@]4(C)[C@H]3C[C@H](O)[C@]12C
inactive: outcome [1] | outcome [2] | outcome [3] | Potency [5] | Potency [19] | Potency [6] | Potency [7] | outcome [8] | outcome [9] | outcome [10] | Potency [13] | outcome [14] | Potency [17] | outcome [18] | Potency [15] | Potency [16]
